# Reference: ChEMBL document CHEMBL1961873, “Compounds: GSK PKIS; Assays: Nanosyn kinase panel” (2012)
# Assays:
# [1] = biological target: Serine/threonine-protein kinase MRCK alpha (Homo sapiens) (UniProt Q5VT25); settings: at 0.1 µM
# [2] = biological target: Serine/threonine-protein kinase MRCK alpha (Homo sapiens) (UniProt Q5VT25); settings: at 1 µM
# [3] = biological target: Serine/threonine-protein kinase MRCK beta (Homo sapiens) (UniProt Q9Y5S2); settings: at 0.1 µM
# [4] = biological target: Serine/threonine-protein kinase MRCK beta (Homo sapiens) (UniProt Q9Y5S2); settings: at 1 µM
# [5] = biological target: Ribosomal protein S6 kinase alpha-5 (Homo sapiens) (UniProt O75582); settings: at 0.1 µM
# [6] = biological target: Ribosomal protein S6 kinase alpha-5 (Homo sapiens) (UniProt O75582); settings: at 1 µM
# [7] = biological target: Ribosomal protein S6 kinase alpha-4 (Homo sapiens) (UniProt O75676); settings: at 0.1 µM
# [8] = biological target: Ribosomal protein S6 kinase alpha-4 (Homo sapiens) (UniProt O75676); settings: at 1 µM
# [9] = biological target: Ribosomal protein S6 kinase beta-1 (Homo sapiens) (UniProt P23443); settings: at 0.1 µM
# [10] = biological target: Ribosomal protein S6 kinase beta-1 (Homo sapiens) (UniProt P23443); settings: at 1 µM
# [11] = biological target: T1, 3-phosphoinositide-dependent protein kinase 1 (Homo sapiens) (UniProt O15530); settings: at 0.1 µM;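 note: values are mean inhibition of PDK1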
# T1 sequence (whole entry): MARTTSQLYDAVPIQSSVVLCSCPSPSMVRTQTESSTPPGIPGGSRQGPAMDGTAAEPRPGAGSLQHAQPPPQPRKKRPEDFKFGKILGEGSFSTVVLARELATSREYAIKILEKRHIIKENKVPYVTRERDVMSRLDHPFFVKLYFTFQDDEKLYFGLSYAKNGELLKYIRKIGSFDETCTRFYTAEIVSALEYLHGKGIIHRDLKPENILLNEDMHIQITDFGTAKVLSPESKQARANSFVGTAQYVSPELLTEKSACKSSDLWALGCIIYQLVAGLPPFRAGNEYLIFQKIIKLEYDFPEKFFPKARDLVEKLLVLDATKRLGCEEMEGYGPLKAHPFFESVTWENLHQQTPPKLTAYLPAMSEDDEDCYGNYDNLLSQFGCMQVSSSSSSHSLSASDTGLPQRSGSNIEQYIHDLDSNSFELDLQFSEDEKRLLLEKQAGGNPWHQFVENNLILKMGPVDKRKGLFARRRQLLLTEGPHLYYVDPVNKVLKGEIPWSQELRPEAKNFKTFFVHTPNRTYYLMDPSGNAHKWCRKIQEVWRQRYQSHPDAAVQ
# [12] = biological target: cAMP-dependent protein kinase catalytic subunit alpha (Homo sapiens) (UniProt P17612); settings: at 0.1 µM
# [13] = biological target: cAMP-dependent protein kinase catalytic subunit alpha (Homo sapiens) (UniProt P17612); settings: at 1 µM
# [14] = biological target: Protein kinase C alpha type (Homo sapiens) (UniProt P17252); settings: at 0.1 µM
# [15] = biological target: Protein kinase C alpha type (Homo sapiens) (UniProt P17252); settings: at 1 µM
# [16] = biological target: Protein kinase C beta type (Homo sapiens) (UniProt P05771); settings: at 0.1 µM
# [17] = biological target: Protein kinase C beta type (Homo sapiens) (UniProt P05771); settings: at 1 µM
# [18] = biological target: Protein kinase C eta type (Homo sapiens) (UniProt P24723); settings: at 0.1 µM
# [19] = biological target: Protein kinase C eta type (Homo sapiens) (UniProt P24723); settings: at 1 µM
# [20] = biological target: Protein kinase C gamma type (Homo sapiens) (UniProt P05129); settings: at 0.1 µM;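 note: values are mean percent inhibition of PKC gamma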
# Sequence of Serine/threonine-protein kinase MRCK alpha (Homo sapiens) (Q5VT25 whole entry): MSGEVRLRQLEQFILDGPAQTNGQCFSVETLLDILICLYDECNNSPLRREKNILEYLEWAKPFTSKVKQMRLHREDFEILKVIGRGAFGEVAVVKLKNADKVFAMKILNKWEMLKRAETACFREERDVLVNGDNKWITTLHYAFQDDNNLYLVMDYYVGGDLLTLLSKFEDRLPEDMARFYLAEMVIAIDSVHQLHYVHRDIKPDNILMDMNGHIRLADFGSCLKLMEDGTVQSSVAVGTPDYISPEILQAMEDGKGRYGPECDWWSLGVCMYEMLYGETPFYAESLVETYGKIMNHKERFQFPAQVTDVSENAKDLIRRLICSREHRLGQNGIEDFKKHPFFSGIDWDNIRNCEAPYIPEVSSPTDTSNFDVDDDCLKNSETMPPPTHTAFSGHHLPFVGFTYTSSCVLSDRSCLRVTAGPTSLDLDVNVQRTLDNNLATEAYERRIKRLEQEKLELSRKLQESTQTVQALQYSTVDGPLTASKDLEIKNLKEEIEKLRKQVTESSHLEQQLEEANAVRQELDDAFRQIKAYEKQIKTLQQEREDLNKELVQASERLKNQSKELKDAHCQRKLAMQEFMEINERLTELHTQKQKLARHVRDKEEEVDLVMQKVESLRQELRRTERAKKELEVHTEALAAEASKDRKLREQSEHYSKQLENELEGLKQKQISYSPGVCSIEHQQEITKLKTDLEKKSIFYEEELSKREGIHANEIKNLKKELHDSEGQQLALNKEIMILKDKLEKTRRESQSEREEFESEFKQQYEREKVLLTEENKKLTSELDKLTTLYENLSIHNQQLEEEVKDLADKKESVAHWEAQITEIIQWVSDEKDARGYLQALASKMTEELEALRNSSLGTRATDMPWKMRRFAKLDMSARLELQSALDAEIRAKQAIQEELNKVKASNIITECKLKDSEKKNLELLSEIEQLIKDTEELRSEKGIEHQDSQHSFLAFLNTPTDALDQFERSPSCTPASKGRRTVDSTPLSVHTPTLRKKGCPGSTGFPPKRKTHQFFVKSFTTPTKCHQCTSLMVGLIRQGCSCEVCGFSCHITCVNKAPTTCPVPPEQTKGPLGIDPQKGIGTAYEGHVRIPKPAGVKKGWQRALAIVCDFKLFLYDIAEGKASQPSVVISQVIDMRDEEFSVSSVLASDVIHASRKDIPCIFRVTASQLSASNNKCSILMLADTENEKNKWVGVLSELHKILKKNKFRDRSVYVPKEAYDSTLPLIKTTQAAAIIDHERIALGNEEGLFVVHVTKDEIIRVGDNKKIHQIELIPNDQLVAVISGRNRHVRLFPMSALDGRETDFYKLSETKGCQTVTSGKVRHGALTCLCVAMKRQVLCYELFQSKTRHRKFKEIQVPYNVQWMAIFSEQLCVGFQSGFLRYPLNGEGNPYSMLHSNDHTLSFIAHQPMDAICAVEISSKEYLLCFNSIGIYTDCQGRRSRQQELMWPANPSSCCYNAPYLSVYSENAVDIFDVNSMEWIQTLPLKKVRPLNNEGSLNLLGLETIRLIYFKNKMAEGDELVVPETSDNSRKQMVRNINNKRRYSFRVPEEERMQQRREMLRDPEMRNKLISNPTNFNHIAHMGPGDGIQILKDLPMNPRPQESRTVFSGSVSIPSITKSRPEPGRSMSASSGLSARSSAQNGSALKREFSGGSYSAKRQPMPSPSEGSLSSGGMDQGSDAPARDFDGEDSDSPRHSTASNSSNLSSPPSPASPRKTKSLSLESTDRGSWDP
# Sequence of Protein kinase C eta type (Homo sapiens) (P24723 whole entry): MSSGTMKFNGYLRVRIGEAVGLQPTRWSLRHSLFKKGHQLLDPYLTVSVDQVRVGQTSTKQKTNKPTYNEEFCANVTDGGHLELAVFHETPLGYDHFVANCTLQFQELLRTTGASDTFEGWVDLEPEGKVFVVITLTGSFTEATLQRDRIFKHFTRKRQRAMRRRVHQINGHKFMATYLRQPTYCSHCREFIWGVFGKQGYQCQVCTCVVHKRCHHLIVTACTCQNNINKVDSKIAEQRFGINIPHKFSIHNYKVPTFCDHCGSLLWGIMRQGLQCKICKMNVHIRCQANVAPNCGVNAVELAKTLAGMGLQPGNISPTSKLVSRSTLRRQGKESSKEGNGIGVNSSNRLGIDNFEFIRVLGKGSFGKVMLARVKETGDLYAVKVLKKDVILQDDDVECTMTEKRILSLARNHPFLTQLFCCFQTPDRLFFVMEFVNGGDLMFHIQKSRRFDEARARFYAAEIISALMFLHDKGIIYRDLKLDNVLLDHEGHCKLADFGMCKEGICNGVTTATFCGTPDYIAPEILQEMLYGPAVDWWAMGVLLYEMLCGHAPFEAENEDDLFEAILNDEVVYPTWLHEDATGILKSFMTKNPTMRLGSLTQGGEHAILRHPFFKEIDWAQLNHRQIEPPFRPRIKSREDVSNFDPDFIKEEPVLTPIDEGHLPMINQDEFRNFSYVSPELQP
# Sequence of Ribosomal protein S6 kinase alpha-4 (Homo sapiens) (O75676 whole entry, looked up): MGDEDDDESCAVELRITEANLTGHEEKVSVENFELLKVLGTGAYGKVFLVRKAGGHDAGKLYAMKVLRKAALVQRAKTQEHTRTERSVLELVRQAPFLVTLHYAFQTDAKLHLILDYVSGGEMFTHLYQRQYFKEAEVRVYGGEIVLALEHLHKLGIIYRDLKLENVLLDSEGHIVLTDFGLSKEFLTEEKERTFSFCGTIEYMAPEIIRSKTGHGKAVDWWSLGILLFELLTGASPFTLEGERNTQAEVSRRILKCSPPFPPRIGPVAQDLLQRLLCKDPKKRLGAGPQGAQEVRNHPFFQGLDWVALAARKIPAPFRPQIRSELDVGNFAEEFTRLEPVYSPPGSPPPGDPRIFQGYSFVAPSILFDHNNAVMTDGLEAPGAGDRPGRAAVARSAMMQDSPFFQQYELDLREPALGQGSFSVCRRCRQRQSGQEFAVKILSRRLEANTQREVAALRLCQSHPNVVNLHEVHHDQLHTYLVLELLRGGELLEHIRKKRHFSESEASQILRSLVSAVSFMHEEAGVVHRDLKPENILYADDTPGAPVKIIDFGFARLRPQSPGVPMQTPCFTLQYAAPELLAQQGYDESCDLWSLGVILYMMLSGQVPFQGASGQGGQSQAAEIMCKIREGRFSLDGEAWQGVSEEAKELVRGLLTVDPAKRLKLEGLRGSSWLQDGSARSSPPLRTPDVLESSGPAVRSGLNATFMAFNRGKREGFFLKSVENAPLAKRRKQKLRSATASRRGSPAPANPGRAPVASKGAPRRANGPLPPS
# Sequence of Ribosomal protein S6 kinase alpha-5 (Homo sapiens) (O75582 whole entry, looked up): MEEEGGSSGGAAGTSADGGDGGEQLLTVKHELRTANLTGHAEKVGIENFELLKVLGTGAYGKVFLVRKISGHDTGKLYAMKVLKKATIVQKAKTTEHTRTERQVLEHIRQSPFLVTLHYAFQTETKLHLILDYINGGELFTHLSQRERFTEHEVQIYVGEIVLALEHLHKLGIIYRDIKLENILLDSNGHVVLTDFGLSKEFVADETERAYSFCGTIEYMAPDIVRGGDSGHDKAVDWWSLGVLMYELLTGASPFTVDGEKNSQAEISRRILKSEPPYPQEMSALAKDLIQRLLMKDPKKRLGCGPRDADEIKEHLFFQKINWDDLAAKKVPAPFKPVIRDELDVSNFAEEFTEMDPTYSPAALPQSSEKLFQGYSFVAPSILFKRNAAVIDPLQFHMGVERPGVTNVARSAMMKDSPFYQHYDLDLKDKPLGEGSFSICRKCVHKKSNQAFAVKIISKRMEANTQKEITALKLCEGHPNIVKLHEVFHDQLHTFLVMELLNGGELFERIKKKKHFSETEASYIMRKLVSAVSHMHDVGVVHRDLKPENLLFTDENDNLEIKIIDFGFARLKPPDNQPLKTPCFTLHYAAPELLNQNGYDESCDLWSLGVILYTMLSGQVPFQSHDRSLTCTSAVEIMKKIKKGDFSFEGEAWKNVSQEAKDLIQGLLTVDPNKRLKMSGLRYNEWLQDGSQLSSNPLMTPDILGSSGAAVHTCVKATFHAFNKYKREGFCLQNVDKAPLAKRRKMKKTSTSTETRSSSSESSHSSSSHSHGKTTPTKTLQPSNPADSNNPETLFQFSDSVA
SMILES,inhibition [1],inhibition [2],inhibition [3],inhibition [4],inhibition [5],inhibition [6],inhibition [7],inhibition [8],inhibition [9],inhibition [10],inhibition [11],inhibition [12],inhibition [13],inhibition [14],inhibition [15],inhibition [16],inhibition [17],inhibition [18],inhibition [19],inhibition [20]
COc1cccc(-n2nc(C)c3c(N/N=C(\C)c4ccncc4)ncnc32)c1,1.87%,-2.42%,0.02%,-0.47%,0.18%,-0.52%,0.44%,0.3%,0.29%,-0.38%,2.62%,0.69%,-0.34%,-0.84%,-1.11%,0.03%,-2.45%,-0.66%,-5.32%,1.51%
CCn1c(-c2nonc2N)nc2ccc(F)cc21,-0.42%,3.28%,-0.61%,1.2%,7.13%,21.2%,3.5%,10.8%,3.92%,28.4%,-0.67%,2.75%,6.34%,1%,1.33%,2.61%,15.6%,6.39%,26.6%,4.75%
COc1cc2ncnc(Nc3ccc(C)c(O)c3)c2cc1OC,0.29%,0.79%,1.59%,0.25%,5.09%,4.76%,4.36%,2.32%,3.34%,2.36%,1.3%,2.17%,3.17%,1.06%,3.24%,1.28%,5.43%,3.76%,0.65%,2.11%
NS(=O)(=O)c1ccc(N/N=C2\C(=O)Nc3ccc(Cl)cc32)cc1,-0.18%,2.52%,0.03%,0.67%,-2.92%,-0.64%,2.66%,5.77%,1.75%,2.32%,2.36%,3.49%,4.12%,0.69%,1.45%,1.35%,2.75%,4.13%,4.71%,-1.84%
Cc1ccc(NC(=O)CC2CC2)cc1-c1ccc(C(=O)NCC2CC2)cc1,-0.72%,2.73%,-0.56%,0.45%,8.94%,8.13%,2.17%,2.4%,1.73%,2.46%,1.84%,1.31%,0.41%,0.78%,1.96%,-0.34%,2.08%,3.52%,4.84%,2.09%
CCS(=O)(=O)c1ccc(OC)c(Nc2ncc(-c3cccc(OC)c3)o2)c1,-0.07%,-0.94%,-0.48%,0.59%,3.23%,7.32%,-0.21%,3.76%,0.98%,1.18%,1.14%,1.07%,1.26%,1.39%,5.21%,0.07%,-1.05%,-0.85%,1.66%,2.11%
Cc1ccc2c(c1)/C(=N/Nc1ccc(S(N)(=O)=O)cc1)C(=O)N2,0.22%,1.3%,-0.79%,1.36%,0.95%,1.23%,-1.41%,2.32%,0.52%,2.59%,0.19%,0.27%,1.28%,0.13%,-0.36%,-0.92%,0.39%,-0.77%,-1.47%,-1.71%
Cc1cc(-c2ccccn2)cc(C)c1/C=C/c1cncc(-c2nn[nH]n2)c1,2.46%,1.25%,0.75%,0.41%,3.34%,2.91%,0.46%,1.78%,0.44%,1.44%,-0.5%,1.63%,1.8%,0.99%,3.52%,0.54%,0.37%,2.25%,5.16%,1.57%
COc1cc(/C=N/Nc2ncnc3c2cnn3C(C)C)ccc1O,0%,0.03%,0.84%,0.35%,2.8%,3.54%,2.2%,1.83%,1.17%,2.21%,5.59%,1.05%,3.87%,0.6%,2.74%,0.72%,3.01%,0.82%,3.21%,-1.82%
O=C(Nc1ccc(Oc2ccc3[nH]c(NC(=O)c4ccco4)nc3c2)cc1)Nc1cc(C(F)(F)F)ccc1F,-0.11%,-0.59%,1.48%,2.67%,-0.96%,1.79%,1.72%,5.67%,14.2%,58.4%,2.37%,-0.33%,0.09%,-3.29%,-2.22%,-0.09%,-1.32%,1.15%,-0.71%,2.16%
Nc1nccc(C#Cc2cncnc2Nc2ccc(OCc3cccc(F)c3)c(Cl)c2)n1,0.06%,-0.95%,-0.16%,2.38%,4.15%,4.83%,1.39%,4.41%,1.09%,1.35%,2.4%,1.49%,2.74%,1.36%,1.81%,2.69%,2.19%,2.81%,-0.12%,5%
NS(=O)(=O)c1cccc(Nc2cc(-c3ccc(F)cc3)n[nH]2)c1,-0.33%,4.84%,-0.58%,2.02%,9.72%,11.4%,3.37%,5.59%,1.79%,3.12%,0.96%,5.01%,6.49%,0.02%,1.69%,2.83%,6%,2.29%,5.6%,4.38%
NS(=O)(=O)c1ccc(-c2cc3ccncc3cc2OCc2ccccc2)cc1,-0.66%,-1.1%,-1.66%,-2.27%,1.89%,0.96%,1.86%,2.64%,1.3%,2.04%,3.11%,1.4%,0.52%,0.12%,1.77%,0.43%,3.25%,4.33%,3.62%,1.21%
Cc1ccc2c(-c3ccnc(Nc4ccc5c(c4)OCCO5)n3)c(-c3ccc(C(F)(F)F)cc3)nn2n1,-5.75%,-1.13%,0.19%,0.96%,-0.15%,-1.56%,0.87%,2.08%,0.35%,0.24%,-0.78%,4.47%,7.16%,0.21%,1.55%,2.2%,2.03%,0.94%,3.26%,1.27%
